Bioassay records as filed in PubChem.
VP16 counter: inhibits Gal4-VP16 luciferase reporter, ROR gamma counter-screen. Drosophila S2 Gal4-VP16 UAS-luciferase, luminescence, 20 h. 3.5% of 310,000 active. Potency, µM (titrated, usually from 53.6 µM), inactives show at the highest dose activity, negative = inhibition, actives largely listed as inhibitors;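 note: Gal4-VP16 expression switched on by copper sulfate through the metallothionein promoter; potency is the fitted concentration of half-maximal effect; % is set by controls: 0 for no effect and ±100 for the full control effect; nearly all actives have a fitted effect of over 50% in size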
Giardia killer: Giardia lamblia killing; 0.15% of 340,000 active; Giardia lamblia trophozoite viability; activity change, % at 7.66 µM, hits read low; AID 540267; in the data active = activity change below about -80%; inconclusive = between about -30% and that limit;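 note: parasites exposed to compound for two days anaerobically before the ATP read; % is set by controls: 0 for no effect and ±100 for the full control effect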
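Trophozoite viability was measured as ATP-dependent luminescence, read 15-30 min after reagent addition. Before that, parasites at 100 cells/well were exposed to compounds for 48 h, anaerobically, at 37 deg C.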
ERG Ets-DNA blk: ERG Ets/DNA interaction inhibition | fluorescence polarization, His-ERG Ets domain / labelled DNA | Potency, µM (series often up to 76.9 µM), inactives show top-dose FP activity, negative = inhibition, most hits filed as inhibitors | 0.028% of 370,000 active; active = well fitted inhibition curve with a large enough effect in the polarisation, with a control signal flat; inconclusive = small, poorly fitted or top-dose-only effect, or effect the other way, or a change in a side signal; inactive = no such curve, though single readings can be large or run the other way; the % refers to the polarisation;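 note: polarization taken with two DNA probes labelled with fluorescein and Texas red; potency is the fitted concentration of half-maximal effect; % of control where 0% means no effect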
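His-tagged ERG Ets domain (1 uM in the protein solution; 300mM KCl, 50mM Tris-HCl, 1mM EDTA, 1mM DTT, pH 7.5) received compound, then a probe mix of 5 nM fluorescein-DNA and 100nM Texas-615-DNA. Fluorescence polarization was read for both dyes.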
RORgamma inh: blocks mouse ROR gamma transcriptional activity | Potency, µM (doses to about 53.6 µM), for the others: at the highest dose activity change, negative = inhibition, most hits filed as inhibitors | 5.4% of 310,000 active | Drosophila S2 Gal4-RORgamma UAS-luciferase reporter, 20 h | P51450; note: potency is the fitted concentration of half-maximal effect; % is set by controls: 0 for no effect and ±100 for the full control effect; nearly all actives have a fitted effect of over 60% in size
Target sequence (P51450 whole entry, looked up, the tested form may be a part): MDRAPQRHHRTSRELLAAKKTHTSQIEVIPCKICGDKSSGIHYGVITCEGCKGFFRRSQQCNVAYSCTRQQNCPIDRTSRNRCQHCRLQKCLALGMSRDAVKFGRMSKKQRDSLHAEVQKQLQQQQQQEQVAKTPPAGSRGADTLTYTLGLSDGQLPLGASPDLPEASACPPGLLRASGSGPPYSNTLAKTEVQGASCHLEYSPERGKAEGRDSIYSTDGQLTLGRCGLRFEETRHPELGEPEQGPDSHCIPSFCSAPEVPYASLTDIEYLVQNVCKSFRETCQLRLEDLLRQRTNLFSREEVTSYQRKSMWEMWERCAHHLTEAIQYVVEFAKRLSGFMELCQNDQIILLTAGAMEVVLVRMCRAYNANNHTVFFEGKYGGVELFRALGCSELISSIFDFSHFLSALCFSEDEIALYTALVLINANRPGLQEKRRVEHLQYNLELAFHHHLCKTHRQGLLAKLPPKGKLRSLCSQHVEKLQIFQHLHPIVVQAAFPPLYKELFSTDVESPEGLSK
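Stable Schneider cell line, Gal4 DNA-binding domain fused to ROR gamma, UAS-luciferase. Cmpd 1 hr RT → CuSO4 700 uM final → 20 hr RT → luciferase reagent 10 min → luminescence.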
Integrin act MD: activators of alpha7 integrin expression for muscular dystrophy | alpha7betagal myoblasts, beta-gal FDG fluorescence, 48 h | Potency, µM (doses to about 38.3 µM), for inactives: top-dose activation, actives largely listed as activators | 0.064% of 350,000 active;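 note: potency is the fitted concentration of half-maximal effect; 100% = response of the positive control SU9516; nearly all actives have a fitted effect of over 60% in size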
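Alpha7betagal+/- myoblasts (passage 13) were plated 16-24 hr, then exposed to compounds (1:260 dilution of DMSO stock) for 48 hours at 37C. After MPER lysis, β-galactosidase reporter activity was read as FDG fluorescence (ex 480/em 540) after 30 minutes.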
Starred values were filed as active, the others as inactive; ? = inconclusive; nt = no result given; [ ] = remark or other dose. This excerpt belongs to a sample that is enriched for hits. Unless noted, calls come from the whole dose curve; as a rule, active = well fitted curve in the direction sought with a large enough effect; inconclusive = small, poorly fitted or top-dose-only effect, or another doubt; inactive = no such curve, though single readings can be large; an effect the other way counts as inactive or inconclusive.

SMILES	VP16 counter	Giardia killer	ERG Ets-DNA blk	RORgamma inh	Integrin act MD
Cc1cccc(CS(=O)(=O)Cc2ccc(C(=O)NC(C)c3ccccc3)o2)c1 (stereo not drawn)	-8.6%	14.8	-4.6%	19.1%	-29.0%
CCn1c(=O)c([N+](=O)[O-])c(Cl)c2ccccc21	8.91µM*	0.7	-11.1%	7.94µM*	-61.9%
Cc1ccc(Sc2ncccc2C(=O)NCC(c2ccc(F)cc2)N2CCOCC2)c(C)c1 (stereo not drawn)	nt	17.6	10.4%	nt	6.2%
COc1ccc(OCCCC(=O)Nc2nc(-c3ccccn3)cs2)cc1	-27.8%	-11.5	0.2%	10µM*	-11.0%
Cc1ccc(/C=C/c2onc(C)c2S(=O)(=O)N2CCC(C(=O)Nc3ccc(C)c(N(C)C)c3)CC2)cc1	nt	nt	-2.7%	nt	nt
COC(=O)c1ccc(NC(=S)N2CCN(Cc3cccc(C)c3)CC2)cc1	?	-14.1	-9.0%	11.2µM*	-25.8%
CCn1c(CNC(=O)c2ccco2)nnc1SCC(=O)Nc1cc(F)ccc1C	6.1%	-1.6	0.3%	0.9%	-9.9%
O=C(N/N=C/c1ccc2c(c1)OCO2)c1ccc(COc2cccc3cccnc23)cc1	-17.1%	-4.6	-8.3%	-29.3%	-21.5%
CCOc1ccccc1Nc1nc(-c2sc(NC(=O)c3cccc(Cl)c3)nc2C)cs1	-28.4%	19.4	-4.5%	11.2µM*	8.3%
Cc1ccc(Cl)cc1NC(=O)c1ccccc1OCC(=O)N1CCOCC1	2.5%	7.8	-8.0%	19.3%	1.0%
O=S(=O)(c1ccc(Br)cc1)c1cnc2ccccc2n1	?	9.4	-11.3%	11.2µM*	-65.0%
Oc1ccccc1-c1cc(-c2ccccc2)n[nH]1	nt	-10.5	-7.0%	nt	-10.1%
O=c1cc(-c2ccccc2)[nH]n1-c1ccccc1	nt	-7.5	-1.5%	nt	?
COc1cc(C(=O)OCC(=O)Nc2cccc(S(=O)(=O)N3CCCC3)c2)ccc1OCC(C)C	nt	20.3	-0.5%	nt	-28.0%
C=C1C=CS(=O)(=O)N(Cc2ccccc2)C1	?	-5.9	nt	?	nt
COc1ccc(S(=O)(=O)c2cnc3ccccc3n2)cc1	?	-4.8	-7.1%	11.2µM*	-54.0%
COc1cccc(CN(C(=O)/C=C/c2ccco2)C2CCS(=O)(=O)C2)c1 (stereo not drawn)	12.2%	21.5	10.8%	15.6%	-36.5%
CCCC(=O)Nc1ccc2oc(-c3ccncc3)nc2c1	-9.5%	2.6	-4.1%	5.4%	12.9%
C/C(CC(=O)NC(C)(C)C)=N\NC(N)=S	?	-3.4	4.1%	11.2µM*	?
O=C(Nc1ccc(Br)cc1)c1cccn1-c1ncc(C(F)(F)F)cc1Cl	-8.6%	2.4	1.6%	?	14.0%
Cc1ccc(C2=NNC3(CCOC(C)(C)C3)S2)cc1 (stereo not drawn)	7.94µM*	-15.8	-18.9%	5.62µM*	20.7%
COc1ccc(C2Nc3ccccc3C(=O)N2Cc2ccco2)cc1 (stereo not drawn)	nt	9.6	nt	nt	nt
CCCCc1ccc(NC(=S)Nc2ccc(Nc3ccc(OC)cc3)cc2)cc1	1.58µM*	26.3	-13.1%	1.12µM*	-32.1%
Cc1ccccc1-c1cc(-c2ccccc2O)n[nH]1	?	6.0	8.2%	5.62µM*	-44.5%
CCOc1ccc(CCNC(=O)Cn2ccc3cc(S(=O)(=O)N4CCCCCC4)ccc32)cc1	nt	nt	4.2%	nt	nt
SMILES	VP16 counter	Giardia killer	ERG Ets-DNA blk	RORgamma inh	Integrin act MD
O=C(Nc1ncnc2nc[nH]c12)c1ccccc1	nt	16.3	nt	nt	nt
CCOc1ccc(/C=N/n2c(-c3ccccc3)n[nH]c2=S)cc1	?	-8.6	-1.9%	1.58µM*	-26.3%
CN1CCN(C(=S)NC(=O)c2ccc(Cl)cc2)CC1	1µM*	-13.4	2.9%	0.398µM*	-9.9%
COc1ccc2[nH]c(C)c(CCNC(=S)Nc3cc(C)ccc3C)c2c1	?	-6.2	6.5%	5.01µM*	-26.2%
Cc1cc(C(=O)CSc2nc3ccccc3[nH]2)c(C)n1C	-29.6%	19.4	-4.7%	?	11.1%
COc1cc(NC(=O)CSc2ncnc3sc4c(c23)CCC(C)C4)c(C(=O)O)cc1OC (stereo not drawn)	?	40.0	0.8%	11.2µM*	-8.9%
COc1ccc(NC(=O)C/C(C)=N/NC(=O)c2ccncc2)c([N+](=O)[O-])c1	-20.8%	-10.4	15.5%	12.6µM*	8.7%
COc1cc2c(cc1OC)-c1cc3cc(OC)c(OC)cc3c(=O)n1CC2	-27.9%	nt	nt	?	nt
COC(=O)C(Cc1c[nH]c2ccccc12)NC(=O)c1ccccc1Br (stereo not drawn)	3.5%	-22.4	-7.3%	-2.9%	-34.4%
CC1CC(C)CN(CCCNC(=O)c2ccc3c(c2)N(Cc2ccccc2)C(=O)c2ccccc2S3=O)C1 (stereo not drawn)	-17.5%	-13.7	0.8%	11.2µM*	-44.6%
COc1ccccc1N1CCN(Cc2ccc(OC)c(OC)c2OC)CC1	-3.9%	-6.2	-0.9%	11.7%	-14.9%
CC(CC(=O)Nc1ccccc1)NCCCN1CCCC1=O (stereo not drawn)	0.5%	-2.4	-12.2%	5.5%	-15.2%
O=c1c2cc(N3CCOCC3)ccc2[nH]c(=S)n1CCc1ccccc1	3.16µM*	-4.2	-1.0%	2µM*	-27.8%
COc1cc([N+](=O)[O-])cc(/C=N/NC(=O)C(O)(c2ccccc2)c2ccccc2)c1O	0.891µM*	-6.8	-0.1%	0.355µM*	?
CCN(CC)CCOC(=O)c1ccc(NC(=O)CCCN2C(=O)/C(=C\c3cccs3)SC2=S)cc1	11.2µM*	-12.2	30.8%	11.2µM*	-61.3%
Cc1cccc(NC(=S)NCc2ccc3c(c2)OCO3)c1	15.8µM*	-5.5	3.1%	11.2µM*	-21.5%
Cc1ccc(/C=C/c2onc(C)c2S(=O)(=O)N2CCC(C(=O)N3CCN(c4ccccc4F)CC3)CC2)cc1	nt	nt	0.8%	nt	nt
CCC(=O)N1CCN(c2ccccc2NC(=O)c2ccc(-c3cccc([N+](=O)[O-])c3)o2)CC1	-1.4%	-7.9	-4.9%	-1.8%	7.5%
CCOc1ccccc1NC(=O)CSc1nc2ccccc2c(=O)n1CC1CCCO1 (stereo not drawn)	-4.0%	-0.3	-0.1%	1.0%	-540.6%
O=C(c1ccc2nc(N3CCOCC3)sc2c1)N1CCC(Cc2ccccc2)CC1	0.224µM*	12.0	1.0%	?	0.6%
O=C1CCC(C(=O)N2CCCC(Nc3ccc(F)cc3)C2)=NN1 (stereo not drawn)	0.4%	5.5	-3.5%	15.5%	11.7%
COC(=O)c1nnn(CC(=O)Nc2cc(F)ccc2F)c1C(=O)OC	nt	nt	4.8%	nt	nt
CCN(C(=O)Cn1cnc2c1c(=O)n(C)c(=O)n2C)c1ccccc1C	nt	nt	-6.4%	nt	nt
COc1ccccc1NC(=S)NCc1ccccn1	?	-8.5	-5.4%	?	-5.3%
O=C(Nc1ccc(NC(=O)c2cccs2)cc1)c1ccc(Br)cc1	nt	nt	-1.7%	nt	nt
CCOC(=O)C1=C(COC(=O)COc2ccc(C(=O)CC)cc2)NC(=O)NC1C (stereo not drawn)	nt	5.0	5.9%	nt	-11.0%
CCOC(=O)c1ccc(NC(=O)c2nc[nH]c2C(=O)N[C@@H](CC(C)C)C(=O)OCc2ccccc2)cc1	?	-12.9	4.8%	1.12µM*	-4.0%
